According to PubChem BioAssay (NCATS):
Inconclusive results are not listed. Activity calls are given as the source filed them. Unless noted, calls follow the shape of the dose curve; as a rule, active = well fitted curve in the direction sought with a large enough effect; inconclusive = small, poorly fitted or top-dose-only effect, or another doubt; inactive = no such curve, though single readings can be large; an effect the other way counts as inactive or inconclusive.

What was measured:
[1] = Primary qHTS for inhibitors of La Crosse Virus (LACV) - induced cell death in SH-SY5Y cells (AID 1508616);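 also: top concentration of the series differs between compounds; higher means more rescue of cells from virus-induced death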
Summary of the method: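 Protection against LACV-induced cell death is scored in SH-SY5Y cells exposed to compounds and virus (0.01 MOI) for 6 days. Data normalized to virus-infected DMSO wells and virus-free DMSO wells.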

[2] = molecular target: Calcium and integrin-binding protein 1 (Homo sapiens) (UniProt Q99828); assay: Primary qHTS for Identification of Calcium Integrin Binding Protein 1 (CIB1) Competitor (AID 1508620); also: potency is read from the fitted curve at half-maximal effect;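 as to activity change, negative = inhibition: GST tagged CIB1 binding a fluorescein labelled alphaIIb integrin peptide tracer; top concentration of the series differs between compounds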
Summary of the method: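 Fluorescence polarization competition: GST-tagged CIB1 (1 uM final) preincubated with compound 15 min at room temperature, then FITC-labelled alphaIIb peptide (100 nM final) added. After 15 min at room temperature, polarization read at Ex 480/Em 540.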

[3] = Primary qHTS for small molecule stabilizers of the endoplasmic reticulum resident proteome: Secreted ER Calcium Modulated Protein (SERCaMP) assay (AID 1508630)
Summary of the method: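 GLuc-SERCaMP-expressing SH-SY5Y cells, pretreated 16 h with compound, are challenged with thapsigargin to empty ER calcium stores; after 4 h, coelenterazine is added directly to the medium and luminescence is imaged.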

[4] = A High-Content qHTS Against Drug Library for the Identification of Small Molecules that Inhibit DYT1 Early Onset Primary Dystonia-Associated Cell Pathology (AID 1645839; calls by dose curve)
Summary of the method: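 Flp-In T-REx 293 cells with tetracycline-inducible EGFP-delE hTOR1A (WT EGFP-hTOR1A as reference), 800 cells/well; compound added with tetracycline, 48 h at 37 C. Fixed, permeabilized cells imaged; %pathology (punctate TorsinA) primary, cell count counterscreen.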

[5] = molecular target: Cytochrome P450 2C9 (Homo sapiens) (UniProt P11712); assay: Cytochrome P450 family 2 subfamily C member 9 (CYP2C9) small molecule antagonists: luciferase biochemical (cell-free) qHTS assay (AID 1645842; active = well fitted curve in the direction sought with a large enough effect in the repeat runs; an effect the other way counts as inactive or inconclusive; also: nearly all actives have a fitted effect of over 55% in size; also: potency is read from the fitted curve at half-maximal effect)
Summary of the method: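 Luminescence, after 20 min with luciferin detection reagent, reflected CYP2C9 turnover during a 1 h NADPH-driven reaction at 37C. Enzyme-substrate mix contained 0.4% bovine serum albumin and was preincubated with compound 10 min at room temperature.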

[6] = Cytotoxicity counterscreen for inhibitors of SARS-CoV-2 cell entry (AID 1645845; calls by dose curve; also: nearly all actives have a fitted effect of over 50% in size)
Summary of the method: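 HEK293-ACE2 cells (Expi293F stably expressing human ACE2) seeded overnight, then compound for 1 h plus 48 h at 37C. Viability as ATP content by luminescence; normalized to wells with cells and media-only wells.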

[7] = Primary qHTS to identify inhibitors of SARS-CoV-2 cell entry (AID 1645846; calls by dose curve; also: nearly all actives have a fitted effect of over 45% in size; also: potency is read from the fitted curve at half-maximal effect); conditions: activity change, negative = inhibition: at 57.1 µM (top of the series) unless noted
Summary of the method: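 Using luciferase-reporting pseudoviruses carrying Wuhan-Hu-1 spike, the screen tracks entry into stably ACE2-expressing cells over 48 hr. Activity is expressed relative to spike particles versus particles lacking any fusion protein.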

[8] = Primary qHTS for inhibitors of nuclear receptor binding SET domain protein 2 (NSD2) in an isogenic RCH-ACV NSD2 p.E1099K mutant (9B) (AID 1645876); also: nearly all actives have a fitted effect of over 70% in size; also: potency is read from the fitted curve at half-maximal effect
[9] = Primary qHTS for inhibitors of nuclear receptor binding SET domain protein 2 (NSD2) in an RCH-ACV wild type WT cells (2C) (AID 1645877); also: nearly all actives have a fitted effect of over 70% in size; also: potency is read from the fitted curve at half-maximal effect
[10] = molecular target: Cytochrome P450 2D6 (Homo sapiens) (UniProt P10635); assay: Cytochrome P450 family 2 subfamily D member 6 (CYP2D6) small molecule antagonists: luciferase biochemical (cell-free) qHTS assay (AID 1645840; active = well fitted curve in the direction sought with a large enough effect in the repeat runs; an effect the other way counts as inactive or inconclusive; also: nearly all actives have a fitted effect of over 55% in size; also: potency is read from the fitted curve at half-maximal effect)
Summary of the method: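 P450-Glo luminescent screen: recombinant CYP2D6 enzyme–proluciferin substrate mix preincubated with compound 10 min at room temperature, then NADPH regeneration added for 1 h at room temperature. Detection reagent added for 20 min; luciferin light read as relative luminescence units.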

[11] = molecular target: Cytochrome P450 3A4 (Homo sapiens) (UniProt P08684); assay: Cytochrome P450 family 3 subfamily A member 4 (CYP3A4) small molecule antagonists: luciferase qHTS assay (AID 1645841; active = well fitted curve in the direction sought with a large enough effect in the repeat runs; an effect the other way counts as inactive or inconclusive; also: nearly all actives have a fitted effect of over 45% in size; also: potency is read from the fitted curve at half-maximal effect)
Summary of the method: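 P450-Glo CYP3A4 enzyme with proluciferin substrate preincubated 10 min with compound at room temperature, then NADPH regeneration 1 h. Luciferin detection reagent added for 20 min; luminescence recorded. Ketoconazole positive control.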

[12] = molecular target: N-terminal Xaa-Pro-Lys N-methyltransferase 1 (Homo sapiens) (UniProt Q9BV86); assay: Confirmatory qHTS for Inhibitors of N-terminal methyltransferase 1 (NTMT1): MTaseGlo Assay (AID 1645874); also: nearly all actives have a fitted effect of over 65% in size; also: potency is read from the fitted curve at half-maximal effect;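 as to activity change, negative = inhibition: luminescence from SAH made as NTMT1 methylates SPKRIA peptide using SAM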
Summary of the method: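 Luminescent MTase-Glo read-out of SAH. 125 nM NTMT1, 100 uM SAM, 1 uM SPKRIA substrate, 30 min RT reaction after 15 min compound preincubation. Normalized to no-enzyme and DMSO controls; Hill fit.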

[13] = VSVG counterscreen qHTS to identify inhibitors of SARS-CoV-2 cell entry (AID 1645847; calls by dose curve; also: nearly all actives have a fitted effect of over 65% in size; also: potency is read from the fitted curve at half-maximal effect)
Summary of the method: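 Entry of VSV-G pseudotyped particles into human ACE2-expressing HEK293 cells was measured by luciferase luminescence 48 h after infection, with compound added 1 h beforehand.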

Sequence of Cytochrome P450 2D6 (Homo sapiens) (P10635 whole entry, looked up): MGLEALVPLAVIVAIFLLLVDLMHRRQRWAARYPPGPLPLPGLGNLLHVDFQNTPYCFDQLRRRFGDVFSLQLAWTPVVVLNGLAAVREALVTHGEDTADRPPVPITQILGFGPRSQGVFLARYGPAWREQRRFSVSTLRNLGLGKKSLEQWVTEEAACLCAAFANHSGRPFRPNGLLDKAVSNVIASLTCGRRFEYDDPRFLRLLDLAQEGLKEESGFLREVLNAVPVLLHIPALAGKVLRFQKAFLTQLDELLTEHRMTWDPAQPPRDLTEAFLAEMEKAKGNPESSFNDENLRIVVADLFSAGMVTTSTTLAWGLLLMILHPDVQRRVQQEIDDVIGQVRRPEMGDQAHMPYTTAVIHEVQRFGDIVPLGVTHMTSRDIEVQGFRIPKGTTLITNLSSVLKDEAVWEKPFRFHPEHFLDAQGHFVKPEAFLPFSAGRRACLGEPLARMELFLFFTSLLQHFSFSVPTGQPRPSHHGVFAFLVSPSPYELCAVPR
Sequence of Calcium and integrin-binding protein 1 (Homo sapiens) (Q99828 whole entry, looked up): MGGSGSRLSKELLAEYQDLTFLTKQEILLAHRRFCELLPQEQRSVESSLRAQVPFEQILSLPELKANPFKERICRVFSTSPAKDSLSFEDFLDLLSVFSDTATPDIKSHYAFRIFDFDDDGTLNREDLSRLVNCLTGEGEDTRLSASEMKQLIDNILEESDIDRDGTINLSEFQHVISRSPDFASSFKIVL
Sequence of Cytochrome P450 2C9 (Homo sapiens) (P11712 whole entry, looked up): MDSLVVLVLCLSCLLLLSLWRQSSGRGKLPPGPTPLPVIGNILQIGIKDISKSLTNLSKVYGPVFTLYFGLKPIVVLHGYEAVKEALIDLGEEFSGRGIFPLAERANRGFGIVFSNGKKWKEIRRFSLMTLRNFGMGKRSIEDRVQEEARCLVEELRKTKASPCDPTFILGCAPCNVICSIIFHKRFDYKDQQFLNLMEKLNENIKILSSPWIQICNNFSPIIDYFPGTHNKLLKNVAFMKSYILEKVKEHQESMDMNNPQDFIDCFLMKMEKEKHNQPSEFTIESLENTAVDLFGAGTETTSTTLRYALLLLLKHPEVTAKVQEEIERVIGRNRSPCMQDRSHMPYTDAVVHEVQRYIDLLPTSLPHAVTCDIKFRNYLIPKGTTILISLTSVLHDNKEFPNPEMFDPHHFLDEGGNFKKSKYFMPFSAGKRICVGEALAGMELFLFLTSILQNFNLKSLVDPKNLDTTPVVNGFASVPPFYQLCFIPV
Sequence of N-terminal Xaa-Pro-Lys N-methyltransferase 1 (Homo sapiens) (Q9BV86 whole entry, looked up): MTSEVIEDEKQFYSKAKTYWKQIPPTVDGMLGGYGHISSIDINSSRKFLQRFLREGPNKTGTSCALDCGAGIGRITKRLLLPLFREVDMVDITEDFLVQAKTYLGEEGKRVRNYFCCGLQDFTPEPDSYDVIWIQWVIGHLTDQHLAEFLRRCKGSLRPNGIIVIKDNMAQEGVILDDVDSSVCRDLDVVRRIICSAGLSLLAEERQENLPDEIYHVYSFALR
Sequence of Cytochrome P450 3A4 (Homo sapiens) (P08684 whole entry, looked up): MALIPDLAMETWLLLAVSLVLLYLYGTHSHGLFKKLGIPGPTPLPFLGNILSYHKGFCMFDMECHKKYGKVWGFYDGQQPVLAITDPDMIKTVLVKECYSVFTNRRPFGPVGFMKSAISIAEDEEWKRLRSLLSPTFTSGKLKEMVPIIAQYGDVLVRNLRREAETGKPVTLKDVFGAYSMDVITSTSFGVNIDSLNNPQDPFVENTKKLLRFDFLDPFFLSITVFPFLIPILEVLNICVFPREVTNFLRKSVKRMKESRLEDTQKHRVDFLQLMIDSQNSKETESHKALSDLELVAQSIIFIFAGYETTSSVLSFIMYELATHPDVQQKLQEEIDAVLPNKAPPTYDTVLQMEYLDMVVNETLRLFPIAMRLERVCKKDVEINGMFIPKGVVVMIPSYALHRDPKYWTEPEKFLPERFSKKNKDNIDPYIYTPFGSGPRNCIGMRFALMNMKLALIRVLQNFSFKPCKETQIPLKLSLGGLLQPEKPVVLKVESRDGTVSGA

C[C@H](N)[C@H](O)c1ccc(O)c(O)c1
-20.4%: activity change, negative = inhibition [7]
inactive: outcome [1] | Potency [2] | outcome [3] | outcome [4] | Potency [5] | Potency [6] | Potency [8] | Potency [9]

CNC(C)Cc1ccccc1OC (stereo unspecified)
inactive: outcome [1] | Potency [2] | outcome [3] | outcome [4] | Potency [5] | Potency [6] | Potency [7]

Nc1ccc(N)cc1
inactive: outcome [1] | Potency [2] | outcome [3] | Potency [8]
active: Potency [10] 3.09 µM | Potency [5] 15.5 µM

CC(=O)OC1(c2ccccc2)CCN(CCc2ccccc2)CC1
inactive: outcome [1] | Potency [2] | outcome [3] | Potency [11] | Potency [8] | Potency [9]

CN1C(=O)CN=C(c2ccccc2)c2cc(Cl)ccc21
inactive: outcome [1] | Potency [2] | outcome [3] | outcome [4] | Potency [8] | Potency [9]

Cc1ncc2n1-c1ccc(Cl)cc1C(c1ccccc1F)=NC2
inactive: outcome [1] | Potency [2] | outcome [3] | outcome [4]
active: Potency [8] 23.7 µM | Potency [9] 13.3 µM

COP(=S)(OC)Oc1ccc(Sc2ccc(OP(=S)(OC)OC)cc2)cc1
inactive: outcome [1] | Potency [2] | outcome [4] | Potency [10]
active: Potency [11] 7.76 µM | Potency [5] 15.5 µM

COP(=O)(OC)C(O)C(Cl)(Cl)Cl (stereo unspecified)
inactive: outcome [1] | Potency [2] | outcome [3] | outcome [4] | Potency [6] | Potency [8] | Potency [9]

O=C(O)CCCCCCNC1c2ccccc2CCc2ccccc21
inactive: outcome [1] | Potency [2] | outcome [3] | outcome [4] | Potency [5] | Potency [8] | Potency [9]

CC(C)NCC(O)c1ccc(N)c(C#N)c1 (stereo unspecified)
inactive: outcome [1] | Potency [2] | outcome [3] | outcome [4] | Potency [8] | Potency [9]

CC[C@]1(O)CC[C@H]2[C@@H]3CCC4=CCCC[C@@H]4[C@H]3CC[C@@]21C
active: Potency [2] 31.6 µM | Potency [10] 17.4 µM | Potency [12] 14.1 µM | Potency [8] 9.44 µM | Potency [9] 7.5 µM
inactive: outcome [1] | outcome [3] | Potency [5] | Potency [6]

C[C@@H]1CC[C@H]2[C@@H](C)C(=O)O[C@@H]3O[C@@]4(C)CC[C@@H]1[C@]32OO4
inactive: outcome [1] | Potency [2] | outcome [3] | outcome [4] | Potency [6]
active: Potency [9] 5.25 µM
-32%: activity change, negative = inhibition [7]

CC[C@H]1C[C@@H]2C[C@H]3c4[nH]c5ccc(OC)cc5c4CCN(C2)[C@@H]13
active: Potency [10] 0.278 µM
inactive: outcome [1] | Potency [2] | outcome [4] | Potency [5]

Cc1nc2ccccc2c(=O)n1-c1ccccc1Cl
inactive: outcome [1] | Potency [2] | outcome [3] | outcome [4]
active: Potency [5] 27.7 µM

CCCCC1C(=O)NC(=O)N(C2CCCCC2)C1=O (stereo unspecified)
active: Potency [5] 26.8 µM
inactive: outcome [1] | Potency [2] | outcome [4] | Potency [10] | Potency [6] | Potency [7]

CC1N=C(N)OC1c1ccccc1 (stereo unspecified)
inactive: outcome [1] | Potency [2] | outcome [4] | Potency [5]
active: Potency [10] 4.92 µM

Cc1nnc2n1-c1sc(CCc3ccc(CC(C)C)cc3)cc1C(c1ccccc1Cl)=NC2C (stereo unspecified)
active: Potency [10] 27.5 µM | Potency [5] 15.5 µM | Potency [7] 22.4 µM | Potency [8] 7.5 µM | Potency [9] 8.41 µM
inactive: outcome [1] | Potency [2] | outcome [3]

COc1cc(CC(C)N)c(OC)cc1Br (stereo unspecified)
inactive: outcome [1] | Potency [2] | outcome [3] | Potency [5]
active: Potency [10] 29.2 µM | Potency [8] 10.1 µM | Potency [9] 8.96 µM

CNC(=O)NC(O)C(Cl)(Cl)Cl (stereo unspecified)
inactive: outcome [1] | Potency [2] | outcome [4] | Potency [10] | Potency [5]

O=C1CN2CCOC2(c2ccccc2Cl)c2cc(Cl)ccc2N1 (stereo unspecified)
-6.92%: activity change, negative = inhibition [7]
inactive: outcome [1] | Potency [2] | outcome [3] | Potency [5] | Potency [6] | Potency [8] | Potency [9]

C=CC[C@]1(O)CC[C@H]2[C@@H]3CCC4=CC(=O)CCC4=C3C=C[C@@]21C
inactive: outcome [1] | Potency [2] | outcome [3] | outcome [4] | Potency [6]
active: Potency [5] 11 µM | Potency [13] 17.1 µM | Potency [9] 23.7 µM

CCc1cc(OC)c(C[C@H](C)N)cc1OC
active: Potency [9] 44.9 µM
inactive: outcome [1] | Potency [2] | outcome [3] | outcome [4] | Potency [5] | Potency [12]

CCOC(C(=O)OCCN(C)C)(c1ccccc1)c1ccccc1
inactive: outcome [1] | Potency [2] | outcome [4] | Potency [8] | Potency [9]
active: Potency [10] 1.38 µM | Potency [5] 3.09 µM

O=C(CCCN1CCC(n2c(=O)[nH]c3ccccc32)CC1)c1ccc(F)cc1
active: Potency [10] 6.92 µM
inactive: outcome [1] | Potency [5] | Potency [6] | Potency [7]

Clc1ccc(C(OCCN2CCCCC2)c2ccccc2)cc1 (stereo unspecified)
inactive: outcome [1] | Potency [2] | Potency [5] | Potency [6] | Potency [13]
active: Potency [10] 0.049 µM | Potency [8] 26.6 µM | Potency [9] 26.6 µM

C[C@]12CC[C@H]3[C@@H](CCC4=CC(=O)CC[C@@]43C)[C@@H]1CC[C@@H]2C(=O)O
inactive: outcome [1] | Potency [2] | outcome [4] | Potency [10] | Potency [5] | Potency [8] | Potency [9]

C[N+]1(CCC(C(N)=O)(c2ccccc2)c2ccccc2)CCCCC1
active: Potency [10] 15.5 µM
inactive: outcome [1] | Potency [2] | outcome [4] | Potency [5] | Potency [8] | Potency [9]
